In PubChem BioAssay (NCI) one finds growth data, which are given here for 36 compounds.

The panel holds about 83,000 compounds, 20% with a hit somewhere; the sample as a whole holds those more often.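 96-well plates, one dose, 48 hours. Percent growth reported; active if below 10.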 Unmarked numbers belong to inactive results. Active and inactive are the calls of the source.

This test has as its system SF-539 CNS. In words: NCI-60 one-dose screen, 48 h (100 = growth as untreated, 0 = no growth, -100 = all killed). To be noted: 10 µM unless noted.
In the case of `NC(=O)n1c(=O)n(-c2cccc(C(F)(F)F)c2)c(=O)c2cc(-c3ccc(F)cc3F)ccc21`, the growth is 15.5%.
In the case of `O=C1CSC(c2cn(-c3ccccc3)nc2-c2ccc(Cl)cc2)N1c1ccccc1` (stereo unspecified), the growth is 99%.
For `COc1ccc(/C=N/NC(=O)CSc2nc(-c3cnccn3)cc(-c3cccs3)c2C#N)cc1` the value was 39.1%.
Next, `C#Cc1cc(OC)c(C(=O)Nc2ccc(F)cc2C(=O)Nc2cccc(S(=O)(=O)C(F)(F)F)c2)cn1`: -87.1% (active); `CN1c2ccccc2Sc2cc(/C=N/Nc3ccnc4cc(Cl)ccc34)ccc21`: 103%.
For `O=C(/C=C/c1cccc(F)c1)c1cccc(OCCCOc2cccc(C(=O)/C=C/c3cccc(F)c3)c2)c1` the value was 92.3%; for `CN1CCN(Cc2ccc(NC(=O)c3cncc(C#Cc4cnc(N)nc4)c3)cc2C(F)(F)F)CC1`, 14.6%; for `O=C(CSc1nc2ccccc2c(=O)n1-c1ccc(Cl)c(Cl)c1)Nc1ccc(S(=O)(=O)Nc2ccc(Cl)nn2)cc1`, 90.7%.
Turning to `Cc1[nH]c(C(=O)Nc2ccc(C(N)=O)cc2N2CCOC(C)C2)c(Cl)c1Cl` (stereo unspecified), the growth was 95.7%.
Turning to `N#Cc1nc(-c2ccccc2)oc1N1CCC(C2(C(F)(F)F)N=N2)CC1`, the growth was 99.2%.
For the compound `C/C(=C(\c1ccc(O)cc1)c1ccc(OCCN2CCCCCC2)cc1)c1ccc(Cl)cc1`, the growth was -91.8% (active).
For `COc1ccc(C(=O)c2c(N)c(C#N)cn2-c2ccc(Cl)cc2Cl)cc1` the value was 102%.
For the compound `C#C[C@]1(O)CC[C@H]2[C@@H]3CC=C4c5sc(Nc6cccc(F)c6)nc5CC[C@]4(C)[C@H]3CC[C@@]21C`, the growth was -10.8% (active).
Next, `C[C@@H]1OCC2(CCN(c3cnc(C(=O)Nc4cc(F)cc5cccnc45)cn3)CC2)[C@@H]1N`: 71.7%; `Cn1c(SCC(=O)c2ccc(F)cc2)nc2ccccc2c1=O`: 98.2%.
On to `O=C(CCCCCC/C=C\c1csc(Br)n1)NO`, for which the growth was 78.9%.
As for `COc1ccc(-c2cc(-c3ccc(N4CCOCC4)cc3)n3c(n2)nc2ccccc23)cc1OC`, the growth is 76.7%.
Next, `CN(C)c1cccc2c(S(=O)(=O)Nc3cccc(-c4csc(NC(=O)CCCCCN5CCN(CCO)CC5)n4)c3)cccc12`: 54.7%; `O=c1nc(Nc2ccc([N+](=O)[O-])cc2O)sc2ccccc12`: -36.5% (active).
For the compound `CCc1cc(OC(=O)N2CCC(N3CCCCC3)CC2)ccc1Nc1cc(-c2ccc(-n3cccn3)cc2)[nH]n1`, the growth is -54.8% (active).
For `COc1ccc(-c2c(C(N)=O)c(N)n(Cc3nc4ccccc4[nH]3)c(=O)c2C#N)c(OC)c1` the value was 97.9%.
Turning to `CCOC(=O)Nc1ccc2c(ccn2C(=O)c2cccc(F)c2)c1`, the growth was 0.0722% (active).
On to `CN(C)CCCOc1ccc(C(=C(c2ccccc2)C2CCCC2)c2ccc(OCCCN(C)C)cc2)cc1`, for which the growth is -89.4% (active).
On to `CN1CCC[C@]2(C)[C@H]3CC[C@@H]4[C@@H]5[C@H]6OC[C@@]5(CCC6(C)C)CC[C@@]4(C)[C@]3(C)CC[C@H]2C1(C)C`, for which the growth is 78.4%.
Next, `CNC(=O)c1cc(-c2ccc(NC(=S)Nc3cccc(C(F)(F)F)c3)cc2)nc2cccnc12`: 100%; `CC1(C)C=Cc2cc(/C(N)=N/C(N)=N/c3nc4ccccc4s3)ccc2O1`: 97.3%.
As to `C#Cc1cc(C(=O)Nc2ccc(CNCCN3CCOCC3)c(C(F)(F)F)c2)ccc1C`, the growth was 93.6%.
For `CC(C)(O)c1cncc(-c2ccc3ncc(C#N)c(N4CCc5cc(F)c(Cl)cc54)c3c2)c1` the value was -15% (active); for `CN1CCN(Cc2ccc(/C=N/Nc3ccnc4cc(Cl)ccc34)cc2)CC1`, 64.7%; for `Cc1ccc(C(=O)CSc2nnc(-c3ccc(-c4ccc(Cl)cc4)nc3C)o2)cc1`, 97.6%.
Next, `Cc1ccccc1N1CCN(C2=C(Cl)C(=O)c3ncccc3C2=O)CC1`: 78.9%; `O=C1Nc2ccccc2/C1=C/c1ccc(OCC(=O)c2ccccc2)cc1`: 90.6%; `CC1=C(C)C(=O)C(Nc2ccc3c(c2)OCCO3)=C(Br)C1=O`: 105%.
Consider `CCN(CC)c1ccc(/C=N/NC(=O)c2ccc(S(N)(=O)=O)cc2)c(O)c1`, for which the growth was 5% (active).
On to `Cc1ccc(S(=O)(=O)NCCCNc2nc(Nc3ccc(N4CCN(C)CC4)cc3)nc3ccsc23)cc1`, for which the growth is -80.8% (active).
With `CN1CCN(Cc2ccc(NC(=O)c3cncc(C#Cc4cnc5ccc(NCCO)nn45)c3)cc2C(F)(F)F)CC1`, the growth was -74.4% (active).
